The values below come from PubChem BioAssay AID2506 (National Center for Advancing Translational Sciences (NCATS), 2010).

Values joined by “and” are separate entries in the source; they are usually repeats but may differ in a detail not shown here. Equal entries are not always repeated. Values without a mark were called inactive. The call rests on the fitted dose curve; in most records, active means well fitted curve in the direction sought with a large enough effect; inactive means no such curve, though single readings can be large or run the other way.

For this assay, the system named is 4-diphosphocytidyl-2-C-methyl-D-erythritol kinase IspE (bacterial, species not stated). Description: Confirmatory Assay for Inhibitors of Human Galactokinase (GALK): CDP-Me assay counterscreen for probe SAR. To be noted: Kinase-Glo ATP luminescence, 1 h. From the text:
NIH Molecular Libraries Probe Production Centers Network [MLPCN] NIH Chemical Genomics Center [NCGC] MLPCN Grant: R03 MH085689-01 Assay Submitter (PI): Kent Lai (University of Utah School of Medicine, 50 N Mario Capecchi Drive, Salt Lake City, UT 84132) NCGC Assay Overview The GHMP kinase family is a unique class of important enzymes that plays an essential role in many metabolic processes. It contains more than 170 protein members among which are the galactokinase (GALK) and the CMK enzymes. GALK plays a crucial role in galactose processing and is a potential therapeutic target for Classic Galactosemia (OMIM: 230400). CMK is involved for the non-mevalonate synthesis of isoprenoids precursors and natural products like sterols or ubiquinones which are important to many biological functions. Although the sequence identity between GALK and CMK is low, the three-dimensional structures and active sites are highly similar. Therefore to determine the validity and selectivity of an active compound observed in the GALK qHTS screen (AID: 1868), a bioluminescent counter-screen targeting bacterial CMK was developed. In addition, because the mevalonate independent synthesis of isoprenoids are more prevalent in opportunistic pathogens such as bacteria, CMK is a potential novel therapeutic target where selective inhibitors could be used to determine potential antibacterial effects. The CMK (provided by Kent Lai) was assayed using ATP and 4-diphosphocytidyl-2-C-methyl-D-erythritol (CDP-ME; Echelon, cat# I-M052) as substrates. Promega Kinase-Glo Plus (cat# V3774) technology was used to detect the residual ATP following kinetic reaction. Briefly, the Kinase-Glo Plus contains Ultra-Glo [5] luciferase and D-luciferin which generates a bioluminescence signal from the remaining ATP.
NCGC Assay Protocol Summary: Three uL/well of substrate solution (15 uM ATP, 30 uM CDP-ME, 20 mM HEPES pH8.0, 5 mM MgCl2, 40 mM KCl, 1 mM DTT, 0.01% BSA final concentration) was dispensed into 1536-well, assay plates (Greiner, solid white medium-binding plates) with Aurora Discovery BioRAPTR Flying Reagent Dispenser (FRD; Beckton-Dickenson). Compound and control solutions (23 nL) were transferred to the assay plate using the Kalypsys 1536-pin tool. One uL/well enzyme solution (0.25 ug/mL CDP-Me kinase, 20 mM HEPES pH8.0, 5 mM MgCl2, 40 mM KCl, 1 mM DTT, 0.01% BSA final concentration) was then added using the FRD yielding a total kinase reaction volume of 4 uL/ well. After 1 hour of room temperature incubation, 4 uL Kinase-Glo Plus reagent was added for a final assay volume of 8 uL/well. After 1 min, luminescence was detected with the ViewLux plate reader (Perkin Elmer, Waltham, MA) using a 1 sec exposure time and 2x binning settings.
(The purpose of a counterscreen is to sort out artefacts and off-target activity.)
Consider `COc1ccc(C2N=C(Nc3nc4ccccc4o3)NC3=C2C(=O)CC(C)(C)C3)cc1` (stereo not drawn), for which the max response was 1.84%.
Then `O=C1CC(c2ccccc2)CC2=C1C1(CCCCC1)N=C(Nc1nc3ccccc3o1)N2` (stereo not drawn), with 5.2%; and `O=C1CCCC2=C1C1(CCCOC1)N=C(Nc1nc3ccccc3o1)N2` (stereo not drawn), with 3.35%; and `O=C1CCCC2=C1C1(CCCC1)N=C(Nc1nc3cc(Br)ccc3o1)N2`, with 5.8%.
On to `O=C1CCCC2=C1C1(CCSC1)N=C(Nc1nc3ccccc3o1)N2` (stereo not drawn), for which the max response was -0.317%.
Then `O=C1CCCC2=C1C1(CCSCC1)N=C(Nc1nc3ccccc3o1)N2`, with -0.443%.
The same measure for `O=C1CCCC2=C1C1(CCCC1)N=C(Nc1nc3cc(Cl)ccc3o1)N2`: 3.11%; for `CCC1CCC2(C1)N=C(Nc1nc3ccccc3o1)NC1=C2C(=O)CCC1` (stereo not drawn): 0.524% [middle of 5 runs]; for `CC1(C)CC(=O)C2=C(C1)NC(Nc1nc3ccccc3o1)=NC2c1cccc(Cl)c1` (stereo not drawn): 2.44%.
Then `CC1CCC2(C1)N=C(Nc1nc3ccccc3o1)NC1=C2C(=O)CCC1` (stereo not drawn), with 2.87%.
In the case of `COc1cccc(C2N=C(Nc3nc4ccccc4o3)NC3=C2C(=O)CC(C)(C)C3)c1` (stereo not drawn), the max response was 0.986%.
Take `O=C1CCCC2=C1C1(CCS(=O)(=O)C1)N=C(Nc1nc3ccccc3o1)N2` (stereo not drawn): the max response was -0.863%.
Then `O=C1CCCC2=C1[C@@]1(CCC(c3ccccc3)C1)N=C(Nc1nc3ccccc3o1)N2` (stereo partly drawn), with 3.98%; and `CC1(C)CC(=O)C2=C(C1)NC(Nc1nc3ccccc3o1)=NC2c1ccccc1Cl` (stereo not drawn), with 1.88%; and `CC1(C)CC(=O)C2=C(C1)NC(Nc1nc3ccccc3o1)=NC21CCCC1`, with -5.27%.
Then `O=C1CCCC2=C1C1(CCOCC1)N=C(Nc1nc3ccccc3o1)N2`, with 4.63%; and `O=C1CCCC2=C1C1(CCCC1)N=C(Nc1nc3ccccc3o1)N2`, with 4.68% and -2.85%.
The same measure for `O=C1CCCC2=C1C(c1ccccc1Cl)N=C(Nc1nc3ccccc3o1)N2` (stereo not drawn): -2.1%; for `CC1(C)CC(=O)C2=C(C1)NC(Nc1nc3ccccc3o1)=NC2c1cccnc1` (stereo not drawn): 1.01%.
As to `O=C1CCCC2=C1C1(CCCC1)N=C(Nc1nc3cc4ccccc4cc3o1)N2`, the max response was 5.94%.
The same measure for `Cc1ccc2oc(NC3=NC4(CCCC4)C4=C(CCCC4=O)N3)nc2c1`: 5.2%; for `Cc1nc(Nc2nc3ccccc3o2)nc2c1C(=O)CC(C)(C)C2`: -1.17%; for `CC1(C)CC(=O)C2=C(C1)NC(Nc1nc3ccccc3o1)=NC2c1ccccc1` (stereo not drawn): 1.82%.
The same measure for `CC1(C)CC(=O)C2=C(C1)NC(Nc1nc3ccccc3o1)=NC2c1cccc(F)c1` (stereo not drawn): 2.59%.
In the case of `Cn1c(NC2=NC3(CCCC3)C3=C(CCCC3=O)N2)nc2ccccc21`, the max response was 5.48%.
Then `O=C1CCC2=C1C1(CCCC1)N=C(Nc1nc3ccccc3o1)N2`, with 2.86%; and `CC1(C)CC(=O)C2=C(C1)NC(Nc1nc3ccccc3o1)=NC2c1cccc(O)c1` (stereo not drawn), with 1.58%.
Then `O=C1CCCC2=C1C1(CCCC1)N=C(Nc1nc3ccccc3n1Cc1ccccc1)N2`, with 4.95%; and `CC1(C)N=C(Nc2nc3ccccc3o2)NC2=C1C(=O)CCC2`, with 3.59%; and `O=C1CCC2=C1C(c1ccccc1Cl)N=C(Nc1nc3ccccc3o1)N2` (stereo not drawn), with -0.401%.
With `Cc1ccc2nc(NC3=NC4(CCCC4)C4=C(CCCC4=O)N3)oc2c1`, the max response was 7.12%.
The same measure for `Cc1ccc(C2N=C(Nc3nc4ccccc4o3)NC3=C2C(=O)CC(C)(C)C3)cc1` (stereo not drawn): 2.37%.
Turning to `O=C1CCCC2=C1C1(CCCCC1)N=C(Nc1nc3ccccc3o1)N2`, the max response was -0.522%.
The same measure for `O=C1CCCC2=C1C1(CCC1)N=C(Nc1nc3ccccc3o1)N2`: 4.72%; for `O=C1CCCC2=C1C1(CCCC1)N=C(Nc1nc3cc(-c4ccccc4)ccc3o1)N2`: -2.69%.
Turning to `O=C1CCCC2=C1C(c1ccc(Cl)cc1)N=C(Nc1nc3ccccc3o1)N2` (stereo not drawn), the max response was 0.739%.
Then `O=C1CC(c2ccccc2)CC2=C1C1(CCCC1)N=C(Nc1nc3ccccc3o1)N2` (stereo not drawn), with 3.59%.
On to `COc1ccccc1C1N=C(Nc2nc3ccccc3o2)NC2=C1C(=O)CC(C)(C)C2` (stereo not drawn), for which the max response was 1.66%.
